{"source": "PubChem BioAssay AID1946", "about": "(Johns Hopkins Ion Channel Center, 2009)", "note": "Screen size: about 2,400 compounds; about 180 (7.5%) were called active. For the sample, actives were picked, then their nearest neighbours and some compounds at random. Values without a mark were called inactive.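 Rule for the calls: active = readout below zero, meaning a drop past 3 SD under the dofetilide-free negative control mean; inactive = the rest.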", "data": [{"biological_target": "Potassium voltage-gated channel subfamily KQT member 2 (Rattus norvegicus) (UniProt O88943)", "sequence (O88943 whole entry, looked up)": "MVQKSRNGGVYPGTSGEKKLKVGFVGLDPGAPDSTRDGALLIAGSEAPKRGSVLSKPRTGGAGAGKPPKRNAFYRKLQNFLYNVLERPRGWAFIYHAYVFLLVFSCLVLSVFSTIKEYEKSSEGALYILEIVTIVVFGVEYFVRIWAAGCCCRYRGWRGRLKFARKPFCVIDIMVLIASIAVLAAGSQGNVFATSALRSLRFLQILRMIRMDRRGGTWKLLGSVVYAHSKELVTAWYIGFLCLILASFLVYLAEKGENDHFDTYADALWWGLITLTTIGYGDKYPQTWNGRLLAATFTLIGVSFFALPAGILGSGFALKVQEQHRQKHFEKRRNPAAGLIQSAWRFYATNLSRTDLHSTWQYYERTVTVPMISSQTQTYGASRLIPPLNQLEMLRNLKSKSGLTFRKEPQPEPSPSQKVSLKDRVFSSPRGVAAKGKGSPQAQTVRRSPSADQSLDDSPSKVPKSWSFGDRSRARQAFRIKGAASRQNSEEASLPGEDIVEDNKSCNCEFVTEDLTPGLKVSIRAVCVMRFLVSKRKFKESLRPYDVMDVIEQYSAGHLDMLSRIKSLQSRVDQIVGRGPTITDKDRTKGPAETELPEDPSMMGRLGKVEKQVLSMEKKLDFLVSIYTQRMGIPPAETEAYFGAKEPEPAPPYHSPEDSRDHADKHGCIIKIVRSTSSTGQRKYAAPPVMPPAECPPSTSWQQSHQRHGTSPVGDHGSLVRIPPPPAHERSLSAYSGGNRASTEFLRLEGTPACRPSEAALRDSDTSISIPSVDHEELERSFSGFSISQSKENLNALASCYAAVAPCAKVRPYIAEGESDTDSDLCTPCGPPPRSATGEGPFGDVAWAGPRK", "test": "KCNQ2 blockade in CHO cells – cell-based, FluxOR thallium flux, counter-screen for hERG block protector project, confirmation (AID 1946)", "settings": "FluxOR thallium flux fluorescence, at 10 µM, active compounds read low, zero marks the 3-SD hit cutoff", "values": [{"compound": "CCOC(=O)c1c(-c2ccccc2)csc1NC(=S)NC", "activity change vs negative control": "42%"}, {"compound": "CCOC(=O)c1cnn(-c2nc(SC)nc3sc4c(c23)CCCC4)c1N", "activity change vs negative control": "5.9%"}, {"compound": "C/C(=N\\NC(N)=S)c1ccncc1", "activity change vs negative control": "19.1%"}, {"compound": "Cc1nnc(SCC(=O)Nc2nccs2)n1N", "activity change vs negative control": "10.1%"}, {"compound": "COc1ccc(C(=O)CC(=O)C(=O)Nc2ccccc2)cc1", "activity change vs negative control": "32.5%"}, {"compound": "O=C(NC(=S)Nc1ccccc1)c1csnn1", "activity change vs negative control": "105%"}, {"compound": "O=c1c2ccccc2[nH]c(=S)n1CCc1ccccc1", "activity change vs negative control": "33.3%"}, {"compound": "CCOC(=O)/C(C)=N/NC(=O)c1ccc([N+](=O)[O-])cc1", "activity change vs negative control": "40.5%"}, {"compound": "COc1cccc(C(=O)NNC(=O)C(=O)Nc2ccc(C)cc2)c1", "activity change vs negative control": "99.7%"}, {"compound": "Cc1ccc(C)n1-n1c(C)nc2scc(-c3ccccc3)c2c1=O", "activity change vs negative control": "-3.2% (active)"}, {"compound": "COc1cccc(-n2nc(C(=O)O)c3ccccc3c2=O)c1", "activity change vs negative control": "25.1%"}, {"compound": "COc1cccc([C@@H]2Oc3ccc(OC)cc3C(=O)[C@H]2OC(=O)NCc2ccc3c(c2)OCO3)c1", "activity change vs negative control": "2.3%"}, {"compound": "CC1CCCCC1NC(=S)NC(=O)c1cccs1", "note": "(stereo not drawn)", "activity change vs negative control": "49.2%"}, {"compound": "O=C(NCc1cccnc1)c1ccc(NS(=O)(=O)c2ccc(F)cc2)cc1", "activity change vs negative control": "17%"}, {"compound": "O=C(NC(=S)Nc1nc(-c2ccc([N+](=O)[O-])cc2)cs1)c1ccco1", "activity change vs negative control": "42%"}, {"compound": "CCOc1ccc(S(=O)(=O)N2CCN(Cc3ccc4c(c3)OCO4)CC2)cc1C", "activity change vs negative control": "-5.7% (active)"}, {"compound": "c1ccc(CCCNc2ncnc3nc[nH]c23)cc1", "activity change vs negative control": "61.8%"}, {"compound": "O=c1[nH]c(C(Cl)(Cl)Cl)nc2ccc3ccccc3c12", "activity change vs negative control": "37%"}, {"compound": "CC(=O)Nc1ccc(S(=O)(=O)N2CCC(NC(=O)c3ccccc3)CC2)cc1", "activity change vs negative control": "9.4%"}, {"compound": "CCOc1ccc(-n2cnc3sc(C)c(C)c3c2=O)cc1", "activity change vs negative control": "3%"}, {"compound": "O=C(Nc1nc(=S)ss1)c1ccc(Cl)cc1Cl", "activity change vs negative control": "122%"}, {"compound": "COc1cccc(C(=O)NNC(=O)C(=O)Nc2ccc(OC)cc2OC)c1", "activity change vs negative control": "52.6%"}, {"compound": "O=C(NC(=S)Nc1ccccn1)c1cc(-c2ccccc2)nc2ccccc12", "activity change vs negative control": "19.4%"}, {"compound": "CCC(c1nnc(SCC(=O)NCCc2ccc(Cl)cc2Cl)o1)N(C)C", "note": "(stereo not drawn)", "activity change vs negative control": "-0.1% (active)"}, {"compound": "O=C(COc1ccc(Cl)cc1)N1CCN(Cc2ccc3c(c2)OCO3)CC1", "activity change vs negative control": "22.9%"}, {"compound": "O=C(Nc1cccnc1)c1ccc(COc2cc(Cl)ccc2Cl)o1", "activity change vs negative control": "-5.5% (active)"}, {"compound": "N#Cc1ccc(-c2nc3ccc(Br)cc3c(=O)n2O)cc1", "activity change vs negative control": "40.3%"}, {"compound": "CSc1ccc(S(=O)(=O)N2CCC(C(=O)Nc3ccccc3C(F)(F)F)CC2)cc1", "activity change vs negative control": "-0.2% (active)"}]}]}
